Source: PubChem BioAssay (National Center for Advancing Translational Sciences (NCATS))
Abeta rescue = qHTS for compounds that reverse cellular toxicity of Amyloid beta (A-beta) peptide in yeast: Primary Screen; yeast expressing A-beta42, growth rescue, OD600, 48 h; response scale: 0% DMSO, 100% iron-clioquinol control; Potency, µM (titrated, usually from 46.1 µM), hits mostly activators; 410,000 compounds, 0.063% hits; AID 1347071, 2019; note: nearly all actives have a fitted effect of over 55% in size
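Yeast growth medium received pinned compounds, then yeast cells expressing toxic A-beta were added; plates incubated at 30 C for 48 hr. Growth read as absorbance at 600 nm, normalized to DMSO and equimolar FeCl3 plus clioquinol controls.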
FUS yeast rescue = qHTS for Suppressors of FUS Proteinopathy: Primary screen using FUS-linked yeast assay. 390,000 compounds, 0.24% hits. Potency, µM (top dose mostly 76.6 µM), most hits filed as activators. S. cerevisiae FUS-expressing, growth rescue, OD600, 24 h. AID 1347120, 2019; note: nearly all actives have a fitted effect of over 55% in size
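Galactose (2%) drives FUS expression in yeast precultured in raffinose; seeding density OD 0.005. Test compounds incubated 24hr at 30C and 99% humidity before absorbance at 600 nm was measured.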
TDP-43 yeast inh = qHTS of TDP-43 Inhibitors | TDP-43 expressing yeast growth rescue, BacTiter-Glo, 24 h | Potency, µM (top dose mostly 46.1 µM), most hits filed as activators | 410,000 compounds, 1.8% hits; note: nearly all actives have a fitted effect of over 50% in size
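Yeast cells expressing TDP-43 under galactose induction are exposed to compounds for 24 hr at 30 deg C. BacTiter-Glo luminescence measures growth, so protective compounds score as activators.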
aSyn rescue = qHTS of alpha-syn Inhibitors; Potency, µM (top dose mostly 46.1 µM), usual class: activators; Yeast expressing alpha-synuclein, growth rescue, BacTiter-Glo, 24 h; 370,000 compounds, 0.14% hits; note: nearly all actives have a fitted effect of over 65% in size
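Rescue of yeast growth: cells expressing toxic alpha-synuclein, induced in galactose at OD600 0.02, incubated with compound 24 h at 30 C. ATP luminescence quantified growth; inhibitors of toxicity appear as activators.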
A number is an active result; . = inactive; ? = inconclusive; / = no result given; ! = not active in a repeat; [ ] = dose if it differs, or a comment. Rows were chosen to be rich in hits. Some 2.1% of all compounds tested hit in one or more screens of this group. Calls come from the whole dose curve; as a rule, active = well fitted curve in the direction sought with a large enough effect; inconclusive = small, poorly fitted or top-dose-only effect, or another doubt; inactive = no such curve, though single readings can be large; an effect the other way counts as inactive or inconclusive.

SMILES	Abeta rescue	FUS yeast rescue	TDP-43 yeast inh	aSyn rescue
CCOC(=O)c1cnc2ccc(OCC)cc2c1N1CCN(c2ccccc2)CC1	.	?	18µM	.
O=C(CSc1ccc(Cl)cc1)N1CCC(c2nc3ccccc3s2)CC1	.	.	25.1µM	?
O=C(COc1ccccc1Cl)Nc1nc2c(s1)CCCC2	.	.	11µM	/
CCC1NC(=O)c2cccnc2-n2c1nc1cc(F)ccc1c2=O (stereo unspecified)	.	.	.	.
Cc1ccc2nc(CSc3nnc(Cc4cccs4)n3C3CCCCC3)cc(=O)n2c1	.	.	.	.
O=C(NCc1ccncc1)C(=O)NCC(c1ccco1)N1CCN(c2ccc(F)cc2)CC1 (stereo unspecified)	.	/	.	.
CC1=C(C)CC2C(C1)C(=O)c1ccc(Br)cc1S2(=O)=O (stereo unspecified)	.	.	5µM	.
Cc1nn(CC(=O)c2ccc(Cl)s2)c(C)c1[N+](=O)[O-]	.	18µM	.	.
COc1ccc(/C(N)=N/OC(=O)C2CCCCC2)cc1	.	.	16µM	.
CC1=Nc2cc(C(=O)O)ccc2Sc2ccc(Br)cc21	.	.	35µM	.
O=S(=O)(Nc1cccc2ccccc12)c1ccc2ccccc2c1	/	/	/	20µM
COc1ccc(/C(N)=N/OC(=O)C2CCCCC2)cc1OC	.	.	.	.
CC[C@@]1(c2ccccc2OC)ON(c2ccccc2C(F)(F)F)C1=O	.	.	18µM	.
Cc1ccc(C(=O)CCS(=O)(=O)c2ccc(Br)cc2)cc1	.	.	.	.
NS(=O)(=O)c1ccc(S(=O)(=O)c2ccccc2)nc1	.	.	.	.
Cn1c(/C(C#N)=C/c2ccccc2Br)nc2ccccc21	.	.	11µM	/
CC12COC3(C(=O)N4CCN(c5ccccn5)CC4)CC1CCC32C (stereo unspecified)	.	.	.	.
O=C1C=C(c2ccc3c(c2)OCO3)C[C@@H](c2ccc3c(c2)OCO3)C1	.	.	.	.
Cn1c(=O)c2nc(-c3ccccc3)oc2c2ccccc21	.	.	10µM	?
Cc1cc(C)c(-n2c(SCc3nc4ccccc4s3)n[nH]c2=O)c(C)c1	.	.	.	.
O=C(/C=C/Nc1ccccc1)c1ccccc1	.	.	.	.
CCCS(=O)(=O)c1nnnn1-c1cccc(OC)c1	.	.	11.2µM	.
CCOC(=O)CN(C(=O)COc1ccc2c(C)cc(=O)oc2c1)c1ccc(OCC)cc1	.	.	.[9.22 µM]	.
CCOC(=O)c1cc(=O)c2ccc(OCC(=O)Nc3ccccc3)cc2o1	.	.	.	.
CC(=O)c1ccc(OCCCC(=O)OCC(=O)Nc2c(C)nn(-c3ccccc3)c2C)cc1	.	.	.	.
SMILES	Abeta rescue	FUS yeast rescue	TDP-43 yeast inh	aSyn rescue
CC(=O)c1ccc(C(=O)N(Cc2cccnc2)c2nc3c(C)c(C)ccc3s2)cc1	.	?	22µM	/
COc1ccc(OC)c(-c2csc(NC(=O)Cc3ccccc3OC)n2)c1	.	.	10µM	.
COc1cccc(-c2cnc(C(O)c3ccc(F)cc3C)[nH]2)c1 (stereo unspecified)	.	.	.	.
O=C(COC(=O)/C=C/c1ccco1)NCc1ccc(Cl)cc1	.	.	10µM	.
CC1CCCN(c2ccc(C(=O)NCc3ccco3)cc2[N+](=O)[O-])C1 (stereo unspecified)	.	.	14.1µM	.
COc1ccc(N(CCN2C(=O)c3ccccc3C2=O)C(=O)c2cccc([N+](=O)[O-])c2)cc1	.	.	11µM	.
O=C(NCc1cccc(Cl)c1)c1ccc(-n2cncn2)c2ccoc12	.	.	35µM	.
N/C(=N\OC(=O)CSc1ccccc1)c1cccc([N+](=O)[O-])c1	.	.	20µM	.
CC(C)(C)OC(=O)N1CCCN(C(c2cc3ccccc3o2)c2nnnn2C(C)(C)C)CC1 (stereo unspecified)	.	16µM	?	.
COc1ccc(/C=N\Nc2ccc([N+](=O)[O-])cc2)c(C(=O)O)c1OC	.	.	.	.
O=C(CSc1ccc(-c2ccc(Cl)cc2)nn1)N1CCCc2ccccc21	.	/	20µM	.
O=C(OCc1nnc(-c2ccccc2)o1)c1ccc(-n2cnnn2)cc1	.	.	.	.
O=C(Nc1nnc(C2=COCCO2)o1)c1ccc(Cc2ccccc2)cc1	.	.	.	.
CCn1ncc(/C=N\NC(=O)COc2ccccc2)c1C	.	/	.	.
N[C@@H](Cc1ccccc1)c1nnc(SCc2ccccc2F)o1	.	.	.	.
COc1ccc(C(=O)/C=C/c2ccc(OC)c(O)c2)c(F)c1	.	/	22.4µM	.
CCOC(=O)c1cc(C)n(Cc2cccc(OC)c2OC)c1C	.	.	20µM	.
O=C(NCCc1ccc(Cl)cc1)c1ccc(CSCc2cccc(Cl)c2)o1	.	.	20µM	/
CCc1ccccc1NC(=O)CSc1ncc(S(=O)(=O)c2ccccc2)c(=O)[nH]1	.	.	.	4µM
Cc1cnn(C(=S)NCc2ccc(Cl)cc2)c1	.	.	.	.
Cc1cc(C)c(C#N)c(SCC(=O)c2cccs2)n1	.	.	2.8µM	.
O=C(C1CCCN(S(=O)(=O)c2cccc3nonc23)C1)N1CCN(c2cccc(Cl)c2)CC1 (stereo unspecified)	.	.	.	.
O=[N+]([O-])c1ccc(Nc2nc(N/N=C\c3ccc4c(c3)OCO4)nc(N3CCCCC3)n2)cc1	?	?	11µM	.
COc1ccc(S(=O)(=O)N[C@@H](Cc2ccc(Cl)cc2)C(=O)N2CC[C@@]3(O)CCCC[C@H]3C2)cc1	.	.	.	.
CN1/C(=C/C(=O)COC(=O)C2COc3ccccc3O2)C(C)(C)c2ccccc21 (stereo unspecified)	.	.	32µM	.
SMILES	Abeta rescue	FUS yeast rescue	TDP-43 yeast inh	aSyn rescue
Cc1ccc(CS(=O)Cc2ccc(C(=O)NCC(C)c3ccccc3)o2)cc1 (stereo unspecified)	.	.	.	.
NC(Cc1ccc(Cl)cc1)c1csc(NC(=O)NCC2CCCCC2)n1 (stereo unspecified)	.	25µM	?	.
O=C(CSc1c2c(nc3ccc(Cl)cc13)CCCC2)N1CCN(c2ccc(Cl)cc2)CC1	.	?	18µM	/
CCc1nnc(NC(=O)c2ccc(S(=O)(=O)N(CC(C)C)CC(C)C)cc2)o1	.	.	?	22µM
O=C(CN1C(=O)CC(c2ccco2)Sc2ccccc21)Nc1ccc(Br)cc1 (stereo unspecified)	.	.	.	.
O=C(CSc1ccc(-c2ccccn2)nn1)N1CCCc2ccccc21	.	.	.	.
COc1ccc(CC(=O)N2CCN(S(=O)(=O)c3cc(Cl)ccc3Cl)CC2)cc1	.	.	?	?
COc1ccc(C)cc1-n1c(SCC(=O)Nc2cc(C)on2)nc2ccccc2c1=O	.	.	.[9.22 µM]	.
O=S(=O)(c1ccccc1)N(CC(F)(F)F)c1ccc(C(O)(C(F)(F)F)C(F)(F)F)cc1	?	.	22µM	.
CCn1cc(S(=O)(=O)Nc2nc3ccc(OC)cc3s2)cn1	.	.	.	.
